Our source for the outcome and AC50 values is PubChem BioAssay (EPA / NIEHS).

The source made the active and inactive calls. How the source made its calls: active means hit-call score of the fitted dose curve at least 0.9, where 1 is the maximum; inactive means score below 0.9.

Details in all cases: mRNA level, 48 h; actives raise or lower the signal
Read-out in one experiment: Caspase-3 (Homo sapiens) (UniProt P42574)
Nature of the experiment: LTEA_HepaRG_CASP3: Life Technologies and Expression Analysis (LTEA) Assay for cysteine-aspartic acid protease (CASP3) using HepaRG (AID 2283477). In short, it runs like this: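 Transcript-level assay: CASP3 mRNA in human HepaRG after 48 h treatment, eight half-log concentrations from 100 uM in 0.5% DMSO, quantified by qRT-PCR.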

Read-out in experiment [1]: Cytochrome P450 (CYP24A1), CYP24A1 (gene 1591)
As to the kind of experiment: LTEA_HepaRG_CYP24A1: Life Technologies and Expression Analysis (LTEA) Assay for Cytochrome P450 (CYP24A1) using HepaRG (AID 2283478). In short, it runs like this: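 Gene expression of CYP24A1 by TaqMan qRT-PCR in HepaRG after 48 h treatment, highest concentration 100 uM; activity fitted in both directions relative to DMSO vehicle.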

Read-out in experiment [2]: Cytochrome P450 (CYP1A2), CYP1A2 (gene 1544)
Nature of the experiment: LTEA_HepaRG_CYP1A2: Life Technologies and Expression Analysis (LTEA) Assay for Cytochrome P450 (CYP1A2) using HepaRG (AID 2283479). In short, it runs like this: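 In duplicate wells, HepaRG cultures maintained in 0.5% DMSO were treated 48 h across an 8-point, half-log series topping at 100 uM; phenobarbital (1 mM) served as induction control. Expression was read by qRT-PCR.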

Read-out in experiment [3]: cysteine-aspartic acid protease (CASP8), CASP8 (gene 841)
Nature of the experiment: LTEA_HepaRG_CASP8: Life Technologies and Expression Analysis (LTEA) Assay for cysteine-aspartic acid protease (CASP8) using HepaRG (AID 2283480). In short, it runs like this:
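Differentiated HepaRG cells in serum-free induction medium, 48 h exposure, eight-point half-log series from 100 uM in 0.5% DMSO, duplicates. CASP8 mRNA by qRT-PCR, normalized to ACTB, GAPDH, POLR2A; bidirectional fit versus DMSO.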

Read-out in experiment [4]: Cytochrome P450 (CYP2B6), CYP2B6 (gene 1555)
Nature of the experiment: LTEA_HepaRG_CYP2B6: Life Technologies and Expression Analysis (LTEA) Assay for Cytochrome P450 (CYP2B6) using HepaRG (AID 2283481). In short, it runs like this: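 Human HepaRG, 48 h dosing, 0.5% DMSO vehicle, top dose 100 uM. CYP2B6 transcript by qRT-PCR, housekeeping-normalized, bidirectional curve fit.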

Read-out in experiment [5]: Cytochrome P450 2C19 (Homo sapiens) (UniProt P33261)
Nature of the experiment: LTEA_HepaRG_CYP2C19: Life Technologies and Expression Analysis (LTEA) Assay for CYP2C19 using HepaRG (AID 2283482). In short, it runs like this: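 Endpoint: CYP2C19 mRNA change, bidirectional fit vs 0.5% DMSO. Cells: HepaRG, 48 h exposure, eight-point series topping at 100 uM. Quantitation: qRT-PCR normalized to ACTB, GAPDH, POLR2A.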

Read-out in a further experiment: CYP2C8 (gene 1558)
As to the kind of experiment: LTEA_HepaRG_CYP2C8: Life Technologies and Expression Analysis (LTEA) Assay for CYP2C8 using HepaRG (AID 2283483). In short, it runs like this: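 Differentiated HepaRG cells in serum-free induction medium exposed 48 h in duplicate to 8 half-log concentrations from 100 uM in 0.5% DMSO. CYP2C8 mRNA by qRT-PCR normalized to ACTB, GAPDH, POLR2A; bidirectional fit versus DMSO.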

Read-out in a further experiment: CYP2C9 (gene 1559)
Nature of the experiment: LTEA_HepaRG_CYP2C9: Life Technologies and Expression Analysis (LTEA) Assay for CYP2C9 using HepaRG (AID 2283484). In short, it runs like this:
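Differentiated human HepaRG cells in serum-free induction medium were exposed 48 h to chemicals in 8-point half-log series from 100 uM (0.5% DMSO), in duplicate. CYP2C9 mRNA was measured by qRT-PCR, normalized to ACTB/GAPDH/POLR2A, with bidirectional fitting versus DMSO.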

Read-out in a further experiment: CYP2E1 (gene 1571)
As to the kind of experiment: LTEA_HepaRG_CYP2E1: Life Technologies and Expression Analysis (LTEA) Assay for CYP2E1 using HepaRG (AID 2283485). In short, it runs like this: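 Differentiated HepaRG cells were treated in duplicate for 48 h with chemicals in 0.5% DMSO, from 100 uM downward in half-log dilutions. RNA was then analysed by qRT-PCR for CYP2E1 induction or loss.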

Read-out in the next experiment: CYP4A11 (gene 1579)
As to the kind of experiment: LTEA_HepaRG_CYP4A11: Life Technologies and Expression Analysis (LTEA) Assay for CYP4A11 using HepaRG (AID 2283486). In short, it runs like this:
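Human hepatic HepaRG cultures receive duplicate 48 h exposures across a concentration-response series topping at 100 uM. Expression changes in CYP4A11 are measured by qRT-PCR relative to DMSO controls.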

Read-out in experiment [6]: Cytochrome P450 3A4 (Homo sapiens) (UniProt P08684)
As to the kind of experiment: LTEA_HepaRG_CYP3A4: Life Technologies and Expression Analysis (LTEA) Assay for CYP3A4 using HepaRG (AID 2283487). In short, it runs like this:
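HepaRG, 48 h exposure, 8-pt CRC from 100 uM (half-log), 0.5% DMSO, duplicates; serum-free induction medium. Readout: CYP3A4 mRNA, qRT-PCR, ACTB/GAPDH/POLR2A normalization. Bidirectional fit vs DMSO.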

Read-out in experiment [7]: DNA damage-inducible transcript 3 (DDIT3), DDIT3 (gene 1649)
Nature of the experiment: LTEA_HepaRG_DDIT3: Life Technologies and Expression Analysis (LTEA) Assay for DNA damage-inducible transcript 3 (DDIT3) using HepaRG (AID 2283488). In short, it runs like this: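 Changes in DDIT3 transcript, in either direction relative to 0.5% DMSO vehicle, were quantified by TaqMan qRT-PCR after 48 h chemical exposure of HepaRG cells at 8 concentrations, maximum 100 uM.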

Read-out in experiment [8]: Pro-epidermal growth factor (Homo sapiens) (UniProt P01133)
Nature of the experiment: LTEA_HepaRG_EGF: Life Technologies and Expression Analysis (LTEA) Assay for Epidermal growth factor (EGF) using HepaRG (AID 2283489). In short, it runs like this:
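Concentration-response mRNA assay: HepaRG cells dosed 48 h (max 100 uM, 0.5% DMSO), EGF measured by qRT-PCR and normalized to ACTB/GAPDH/POLR2A.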

Read-out in experiment [9]: Early growth response protein 1 (EGR1) transcription factor, EGR1 (gene 1958)
As to the kind of experiment: LTEA_HepaRG_EGR1: Life Technologies and Expression Analysis (LTEA) Assay for Early growth response protein 1 (EGR1) transcription factor using HepaRG (AID 2283490). In short, it runs like this: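 Differentiated HepaRG cells in serum-free induction medium exposed 48 hours, duplicate, to 8 half-log concentrations up to 100 uM in 0.5% DMSO. EGR1 mRNA measured by TaqMan qRT-PCR, normalized to ACTB, GAPDH, POLR2A; bidirectional fit versus DMSO.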

Read-out in experiment [10]: Ezrin (EZR), EZR (gene 7430)
Nature of the experiment: LTEA_HepaRG_EZR: Life Technologies and Expression Analysis (LTEA) Assay for Ezrin (EZR) using HepaRG (AID 2283491). In short, it runs like this:
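Read-out is EZR transcript level by qRT-PCR, normalized to three housekeeping genes and fitted bidirectionally against the DMSO control. Human HepaRG cells received test chemicals for 48 h at eight half-log concentrations up to 100 uM in 0.5% DMSO.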

Read-out in experiment [11]: Cytochrome P450 3A7 (Homo sapiens) (UniProt P24462)
Nature of the experiment: LTEA_HepaRG_CYP3A7: Life Technologies and Expression Analysis (LTEA) Assay for CYP3A7 using HepaRG (AID 2283492). In short, it runs like this: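 qRT-PCR of CYP3A7 in HepaRG lysates after 48 h treatment; concentration-response (8 points, max 100 uM) analysed bidirectionally relative to 0.5% DMSO controls.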

Read-out in a further experiment: CYP3A5 (gene 1577)
As to the kind of experiment: LTEA_HepaRG_CYP3A5: Life Technologies and Expression Analysis (LTEA) Assay for CYP3A5 using HepaRG (AID 2283493). In short, it runs like this: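 mRNA induction or loss of CYP3A5 assessed in HepaRG after 48 h dosing, 100 uM top concentration, duplicate wells; TaqMan qRT-PCR with ACTB, GAPDH, POLR2A normalization; 0.5% DMSO as negative control.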

Read-out in experiment [12]: Fatty Acid-Binding Protein 1 (FABP1), FABP1 (gene 2168)
As to the kind of experiment: LTEA_HepaRG_FABP1: Life Technologies and Expression Analysis (LTEA) Assay for Fatty Acid-Binding Protein 1 (FABP1) using HepaRG (AID 2283494). In short, it runs like this: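 Differentiated human HepaRG cells exposed 48 h in serum-free induction medium to eight half-log concentrations up to 100 uM (0.5% DMSO), duplicate. FABP1 mRNA by qRT-PCR, normalised to ACTB, GAPDH, POLR2A; bidirectional fitting against DMSO.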

Read-out in experiment [13]: Cytochrome P450 4A22 (Homo sapiens) (UniProt Q5TCH4)
As to the kind of experiment: LTEA_HepaRG_CYP4A22: Life Technologies and Expression Analysis (LTEA) Assay for Cytochrome P450 4A22 (CYP4A22) using HepaRG (AID 2283495). In short, it runs like this: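 Concentration-response (8 points, max 100 uM, 0.5% DMSO) in human HepaRG liver cells after 48 h exposure. CYP4A22 mRNA by TaqMan qRT-PCR with housekeeping-gene normalization.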

Read-out in experiment [14]: Cytochrome P450 7A1 (Homo sapiens) (UniProt P22680)
Nature of the experiment: LTEA_HepaRG_CYP7A1: Life Technologies and Expression Analysis (LTEA) Assay for Cytochrome P450 7A1 (CYP7A1) using HepaRG (AID 2283496). In short, it runs like this: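 Gene expression endpoint in human HepaRG liver cells treated for 48 h with test chemicals (up to 100 uM, 0.5% DMSO). Values come from bidirectional concentration-response fitting versus DMSO.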

Sequence of Caspase-3 (Homo sapiens) (P42574 whole entry, looked up): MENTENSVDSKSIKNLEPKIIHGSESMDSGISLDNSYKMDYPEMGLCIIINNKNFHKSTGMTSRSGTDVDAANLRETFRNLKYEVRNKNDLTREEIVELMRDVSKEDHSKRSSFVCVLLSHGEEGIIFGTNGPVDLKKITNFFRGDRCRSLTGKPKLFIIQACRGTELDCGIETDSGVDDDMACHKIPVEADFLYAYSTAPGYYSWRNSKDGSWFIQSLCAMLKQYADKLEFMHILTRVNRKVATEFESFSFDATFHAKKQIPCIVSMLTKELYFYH
Sequence of Cytochrome P450 3A7 (Homo sapiens) (P24462 whole entry, looked up): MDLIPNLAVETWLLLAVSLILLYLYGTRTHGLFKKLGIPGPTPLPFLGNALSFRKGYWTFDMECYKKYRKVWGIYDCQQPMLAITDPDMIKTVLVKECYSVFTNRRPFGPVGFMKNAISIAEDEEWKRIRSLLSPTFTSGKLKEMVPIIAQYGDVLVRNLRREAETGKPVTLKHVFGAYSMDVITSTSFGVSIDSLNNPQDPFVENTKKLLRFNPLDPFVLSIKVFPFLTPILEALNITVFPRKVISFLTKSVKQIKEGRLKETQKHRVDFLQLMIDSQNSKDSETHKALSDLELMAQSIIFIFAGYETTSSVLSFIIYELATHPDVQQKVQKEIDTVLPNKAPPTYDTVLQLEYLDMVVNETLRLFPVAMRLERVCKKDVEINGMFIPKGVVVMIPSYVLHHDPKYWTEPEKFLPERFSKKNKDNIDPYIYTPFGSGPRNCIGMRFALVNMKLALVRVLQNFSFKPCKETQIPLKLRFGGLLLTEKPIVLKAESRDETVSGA
Sequence of Cytochrome P450 3A4 (Homo sapiens) (P08684 whole entry, looked up): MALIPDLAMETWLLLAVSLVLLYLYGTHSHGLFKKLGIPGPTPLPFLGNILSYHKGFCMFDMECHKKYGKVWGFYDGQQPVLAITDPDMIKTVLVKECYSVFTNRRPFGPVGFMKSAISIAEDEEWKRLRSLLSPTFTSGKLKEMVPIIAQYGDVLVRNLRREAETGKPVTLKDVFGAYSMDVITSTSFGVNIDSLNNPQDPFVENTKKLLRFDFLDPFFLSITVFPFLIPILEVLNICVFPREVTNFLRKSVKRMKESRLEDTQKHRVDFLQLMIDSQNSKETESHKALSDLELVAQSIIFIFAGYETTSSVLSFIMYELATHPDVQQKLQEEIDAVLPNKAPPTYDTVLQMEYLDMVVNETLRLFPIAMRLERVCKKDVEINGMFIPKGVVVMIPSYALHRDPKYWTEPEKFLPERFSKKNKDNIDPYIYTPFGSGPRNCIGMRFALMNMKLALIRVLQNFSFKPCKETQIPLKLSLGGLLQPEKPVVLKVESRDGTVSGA
Sequence of Cytochrome P450 2C19 (Homo sapiens) (P33261 whole entry, looked up): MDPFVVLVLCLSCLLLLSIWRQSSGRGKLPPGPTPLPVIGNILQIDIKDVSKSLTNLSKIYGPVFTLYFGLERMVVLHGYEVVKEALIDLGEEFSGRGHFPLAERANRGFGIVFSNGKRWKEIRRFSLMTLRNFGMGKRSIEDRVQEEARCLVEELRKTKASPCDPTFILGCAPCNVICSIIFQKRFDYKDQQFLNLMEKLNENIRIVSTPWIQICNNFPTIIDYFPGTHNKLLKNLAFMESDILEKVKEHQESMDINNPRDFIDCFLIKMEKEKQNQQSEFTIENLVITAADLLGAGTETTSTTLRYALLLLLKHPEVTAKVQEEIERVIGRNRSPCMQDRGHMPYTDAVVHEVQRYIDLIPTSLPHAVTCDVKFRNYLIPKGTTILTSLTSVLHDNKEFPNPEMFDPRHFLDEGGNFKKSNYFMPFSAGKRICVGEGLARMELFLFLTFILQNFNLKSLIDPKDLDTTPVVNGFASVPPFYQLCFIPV

As for `CCCCCC(=O)O`, the outcome (with Caspase-3 (Homo sapiens); in experiment [1]; in [3]; in experiment [4]; in experiment [5]; with CYP2C8 (gene 1558)) was inactive. For the same molecule, the molecule was classed as inactive (in the experiment with CYP2C9 (gene 1559); with CYP2E1 (gene 1571); with CYP4A11 (gene 1579); in experiment [6]; in experiment [7]; in [8]). The molecule was classed as inactive (in [9]; in experiment [10]; in [11]; in the experiment with CYP3A5 (gene 1577); in [12]; in [13]). Moreover, the call in experiment [14] was inactive. Also, the AC50 – broadly, the concentration giving half of the maximal activity seen – in [2] was 63.7 µM (active).
For the molecule `O=[N+]([O-])C(CO)(CO)CO`, the call (with Caspase-3 (Homo sapiens); in experiment [1]; in experiment [3]; in experiment [4]; in experiment [5]; with CYP2C8 (gene 1558)) was inactive. For the same molecule, the call (with CYP2C9 (gene 1559); with CYP2E1 (gene 1571); in the experiment with CYP4A11 (gene 1579); in experiment [6]; in experiment [7]; in experiment [8]) was inactive. Also, the molecule was called inactive (in [9]; in experiment [11]; with CYP3A5 (gene 1577); in [12]; in experiment [13]; in experiment [14]). In [2], the concentration at half-maximal activity (AC50) is 28.6 µM (active).
In the case of `C[Si]1(C)O[Si](C)(C)O[Si](C)(C)O[Si](C)(C)O1`, the molecule was classed as inactive (with Caspase-3 (Homo sapiens); in experiment [1]; in [2]; in [3]; in experiment [4]; in experiment [5]). Further, the molecule was classed as inactive (with CYP2C8 (gene 1558); with CYP2C9 (gene 1559); in the experiment with CYP2E1 (gene 1571); with CYP4A11 (gene 1579); in [6]; in experiment [7]). Also, the result (in [8]; in [9]; in experiment [11]; with CYP3A5 (gene 1577); in experiment [12]; in [13]) was inactive. Moreover, the molecule was called inactive in [14].
`Cc1ccc(C)c(O)c1C`: the molecule was called inactive (with Caspase-3 (Homo sapiens); in experiment [1]; in [3]; in experiment [4]; in experiment [5]; with CYP2C8 (gene 1558)). The molecule was classed as inactive (with CYP2C9 (gene 1559); in the experiment with CYP2E1 (gene 1571); in the experiment with CYP4A11 (gene 1579); in experiment [6]; in experiment [7]; in [8]). For the same molecule, the result (in experiment [9]; in experiment [10]; in experiment [11]; in the experiment with CYP3A5 (gene 1577); in experiment [12]; in experiment [13]) was inactive. In experiment [14], the molecule was classed as inactive. The AC50 in experiment [2] was 50 µM (active).
